In PubChem BioAssay AID1159580 (chemical genetic matrix, 2015):
Out of some 5,500 compounds screened, about 2,000 (36%) were called active. Another 18% or so got no clear call; they are omitted. Rule as the data show it: active = normalized growth mostly below about 0.91 (no sharp cut-off); inconclusive = no clear call, values can overlap the other calls; inactive = mostly above about 0.92. This is one part of the list.

Test: chemical genetic growth profiling, strain panel (AID 1159580);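 also: tested at 20 µM; growth read once vehicle control cultures reached saturation at 30 °C; 1 = growth at the plate median or of vehicle wells; lower values mean less growth of the strain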
Conditions: growth OD
[1] = S. cerevisiae deletion strains, locus YDL101C, strain DUN1, active compounds read low
[2] = S. cerevisiae deletion strains, locus YHR030C, strain SLT2, active compounds read low

Measured: normalized growth

CCCCc1ccc(N=CNO)c(C)c1
active: S. cerevisiae deletion strains, locus YDL214C, strain PRR2, active compounds read low 0.427 | S. cerevisiae deletion strains, locus YDR477W, strain SNF1, active compounds read low 0.463 | S. cerevisiae deletion strains, locus YER123W, strain YCK3, active compounds read low 0.242 | S. cerevisiae deletion strains, locus YER133W, strain GLC7, active compounds read low 0.41 | S. cerevisiae deletion strains, locus YFR019W, strain FAB1, active compounds read low 0.255 | S. cerevisiae deletion strains, locus YGR040W, strain KSS1, active compounds read low 0.485 | S. cerevisiae deletion strains, locus YGR052W, strain FMP48, active compounds read low 0.246 | [2] 0.225 | S. cerevisiae deletion strains, locus YHR079C, strain IRE1, active compounds read low 0.146 | S. cerevisiae deletion strains, locus YHR082C, strain KSP1, active compounds read low 0.362 | S. cerevisiae deletion strains, locus YHR205W, strain SCH9, active compounds read low 0.475 | S. cerevisiae deletion strains, locus YJL095W, strain BCK1, active compounds read low 0.178 | S. cerevisiae deletion strains, locus YJL157C, strain FAR1, active compounds read low 0.45 | S. cerevisiae deletion strains, locus YJR066W, strain TOR1 (second series), active compounds read low 0.181 | S. cerevisiae deletion strains, locus YJR066W, strain TOR1, active compounds read low 0.236 | S. cerevisiae deletion strains, locus YKL048C, strain ELM1, active compounds read low 0.604 | S. cerevisiae deletion strains, locus YKL067W, strain YNK1, active compounds read low 0.48 | S. cerevisiae deletion strains, locus YKL101W, strain HSL1, active compounds read low 0.488 | S. cerevisiae deletion strains, locus YKL203C, strain TOR2, active compounds read low 0.391 | S. cerevisiae deletion strains, locus YLR113W, strain HOG1, active compounds read low 0.259 | S. cerevisiae deletion strains, locus YLR133W, strain CKI1, active compounds read low 0.558 | S. cerevisiae deletion strains, locus YLR403W, strain SFP1, active compounds read low 0.465 | S. cerevisiae deletion strains, locus YML070W, strain DAK1, active compounds read low 0.321 | S. cerevisiae deletion strains, locus YMR205C, strain PFK2 (second series), active compounds read low 0.558 | S. cerevisiae deletion strains, locus YNL020C, strain ARK1, active compounds read low 0.529 | S. cerevisiae deletion strains, locus YNL183C, strain NPR1, active compounds read low 0.229 | S. cerevisiae deletion strains, locus YNL307C, strain MCK1 (second series), active compounds read low 0.452 | S. cerevisiae deletion strains, locus YOL136C, strain PFK27, active compounds read low 0.358 | S. cerevisiae deletion strains, locus YOR061W, strain CKA2, active compounds read low 0.528 | S. cerevisiae deletion strains, locus YOR119C, strain RIO1, active compounds read low 0.332 | S. cerevisiae deletion strains, locus YOR231W, strain MKK1, active compounds read low 0.281 | S. cerevisiae deletion strains, locus YPL031C, strain PHO85, active compounds read low 0.444 | S. cerevisiae deletion strains, locus YPL153C, strain RAD53, active compounds read low 0.369 | S. cerevisiae deletion strains, locus YPL204W, strain HRR25, active compounds read low 0.418 | S. cerevisiae deletion strains, locus YPL256C, strain CLN2, active compounds read low 0.267
inactive: S. cerevisiae deletion strains, locus YAR019C, strain CDC15, active compounds read low 0.985 | S. cerevisiae deletion strains, locus YBL105C, strain PKC1, active compounds read low 1.01 | S. cerevisiae deletion strains, locus YBR135W, strain CKS1, active compounds read low 0.983 | S. cerevisiae deletion strains, locus YBR136W, strain MEC1, active compounds read low 0.976 | S. cerevisiae deletion strains, locus YBR160W, strain CDC28, active compounds read low 0.996 | S. cerevisiae deletion strains, locus YDL017W, strain CDC7, active compounds read low 0.997 | S. cerevisiae deletion strains, locus YDL028C, strain MPS1, active compounds read low 0.974 | [1] 0.914 | S. cerevisiae deletion strains, locus YDL108W, strain KIN28, active compounds read low 0.974 | S. cerevisiae deletion strains, locus YDL132W, strain cdc53, active compounds read low 0.977 | S. cerevisiae deletion strains, locus YDR052C, strain DBF4, active compounds read low 0.995 | S. cerevisiae deletion strains, locus YDR054C, strain cdc34, active compounds read low 0.967 | S. cerevisiae deletion strains, locus YDR226W, strain ADK1, active compounds read low 0.986 | S. cerevisiae deletion strains, locus YFL009W, strain cdc4, active compounds read low 0.986 | S. cerevisiae deletion strains, locus YFL029C, strain CAK1, active compounds read low 0.977 | S. cerevisiae deletion strains, locus YFR003C, strain YPI1, active compounds read low 0.99 | S. cerevisiae deletion strains, locus YFR028C, strain CDC14, active compounds read low 0.967 | S. cerevisiae deletion strains, locus YGR092W, strain DBF2, active compounds read low 0.575 | S. cerevisiae deletion strains, locus YIL147C, strain SLN1, active compounds read low 0.985 | S. cerevisiae deletion strains, locus YJL128C, strain PBS2, active compounds read low 0.982 | S. cerevisiae deletion strains, locus YJR016C, strain ILV3, active compounds read low 0.996 | S. cerevisiae deletion strains, locus YKL193C, strain SDS22, active compounds read low 0.978 | S. cerevisiae deletion strains, locus YMR001C, strain CDC5, active compounds read low 0.982 | S. cerevisiae deletion strains, locus YMR277W, strain FCP1, active compounds read low 0.977 | S. cerevisiae deletion strains, locus YNL006W, strain LST8, active compounds read low 1 | S. cerevisiae deletion strains, locus YNL161W, strain CBK1, active compounds read low 0.992 | S. cerevisiae deletion strains, locus YNL207W, strain RIO2, active compounds read low 0.968 | S. cerevisiae deletion strains, locus YNL222W, strain SSU72, active compounds read low 0.985 | S. cerevisiae deletion strains, locus YOL078W, strain AVO1, active compounds read low 0.948 | S. cerevisiae deletion strains, locus YOR329C, strain SCD5, active compounds read low 0.993 | S. cerevisiae deletion strains, locus YPL209C, strain IPL1, active compounds read low 0.993 | S. cerevisiae deletion strains, locus YPR025C, strain CCL1, active compounds read low 0.993 | S. cerevisiae deletion strains, locus YPR106W, strain ISR1, active compounds read low 0.989 | S. cerevisiae deletion strains, locus YPR111W, strain DBF20, active compounds read low 0.995 | S. cerevisiae deletion strains, strain NNK1, active compounds read low 0.974 | S. cerevisiae deletion strains, strain TSCII, active compounds read low 0.964

COC(=O)c1c(OC)ccc(N=CNO)c1OC
inactive: S. cerevisiae deletion strains, locus YAL013W, strain DEP1, active compounds read low 1 | S. cerevisiae deletion strains, locus YBR229C, strain ROT2, active compounds read low 0.982 | [1] 0.993 | S. cerevisiae deletion strains, locus YDL134C, strain PPH21, active compounds read low 1.01 | S. cerevisiae deletion strains, locus YDR150W, strain NUM1, active compounds read low 0.962 | S. cerevisiae deletion strains, locus YEL061C, strain CIN8, active compounds read low 1.01 | S. cerevisiae deletion strains, locus YGR078C, strain PAC10, active compounds read low 1 | [2] 1.05 | S. cerevisiae deletion strains, locus YHR087W, strain rtc3, active compounds read low 0.986 | S. cerevisiae deletion strains, locus YJL187C, strain SWE1, active compounds read low 0.985 | S. cerevisiae deletion strains, locus YJR043C, strain POL32, active compounds read low 1 | S. cerevisiae deletion strains, locus YJR075W, strain HOC1, active compounds read low 0.976 | S. cerevisiae deletion strains, locus YKL190W, strain CNB1, active compounds read low 1.01 | S. cerevisiae deletion strains, locus YLR039C, strain RIC1, active compounds read low 1.02 | S. cerevisiae deletion strains, locus YLR058C, strain SHM2 (second series), active compounds read low 1 | S. cerevisiae deletion strains, locus YLR085C, strain ARP6, active compounds read low 0.999 | S. cerevisiae deletion strains, locus YLR262C, strain YPT6, active compounds read low 0.997 | S. cerevisiae deletion strains, locus YML094W, strain GIM5, active compounds read low 0.993 | S. cerevisiae deletion strains, locus YMR219W, strain ESC1, active compounds read low 0.999 | S. cerevisiae deletion strains, locus YMR263W, strain SAP30, active compounds read low 0.926 | S. cerevisiae deletion strains, locus YMR307W, strain GAS1, active compounds read low 0.94 | S. cerevisiae deletion strains, locus YNL153C, strain GIM3, active compounds read low 0.989 | S. cerevisiae deletion strains, locus YNL298W, strain CLA4 (second series), active compounds read low 1.03 | S. cerevisiae deletion strains, locus YNL322C, strain KRE1, active compounds read low 1 | S. cerevisiae deletion strains, locus YNR030W, strain Alg12, active compounds read low 0.996 | S. cerevisiae deletion strains, locus YPL055C, strain LGE1, active compounds read low 0.888 | S. cerevisiae deletion strains, locus YPL241C, strain CIN2, active compounds read low 1.01 | S. cerevisiae deletion strains, locus YPR135W, strain CTF4, active compounds read low 1.07 | S. cerevisiae strains, strain wild type, active compounds read low 1.03
